Source: PubChem (National Center for Advancing Translational Sciences (NCATS))
The list is not random: actives were taken first. Their share in the collection is about 7.5%.
FLuc modulator = qHTS profiling assay for firefly luciferase inhibitor/activator using purifed enzyme and Km concentrations of substrates (counterscreen for miR-21 project); Potency, µM (doses to about 57.5 µM), without a hit: at the top dose activity change, negative = inhibition, most hits filed as inhibitors; Luciferin 4-monooxygenase (Photinus pyralis), P08659; purified FLuc, Km substrates, luminescence inhibition; 360,000 tested, 6.9% active; AID 588342, 2011;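 note: plate controls were vehicle for no effect and reference inhibitor for full effect; nearly all actives have a fitted effect of over 55% in size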
Target sequence (P08659 whole entry, looked up): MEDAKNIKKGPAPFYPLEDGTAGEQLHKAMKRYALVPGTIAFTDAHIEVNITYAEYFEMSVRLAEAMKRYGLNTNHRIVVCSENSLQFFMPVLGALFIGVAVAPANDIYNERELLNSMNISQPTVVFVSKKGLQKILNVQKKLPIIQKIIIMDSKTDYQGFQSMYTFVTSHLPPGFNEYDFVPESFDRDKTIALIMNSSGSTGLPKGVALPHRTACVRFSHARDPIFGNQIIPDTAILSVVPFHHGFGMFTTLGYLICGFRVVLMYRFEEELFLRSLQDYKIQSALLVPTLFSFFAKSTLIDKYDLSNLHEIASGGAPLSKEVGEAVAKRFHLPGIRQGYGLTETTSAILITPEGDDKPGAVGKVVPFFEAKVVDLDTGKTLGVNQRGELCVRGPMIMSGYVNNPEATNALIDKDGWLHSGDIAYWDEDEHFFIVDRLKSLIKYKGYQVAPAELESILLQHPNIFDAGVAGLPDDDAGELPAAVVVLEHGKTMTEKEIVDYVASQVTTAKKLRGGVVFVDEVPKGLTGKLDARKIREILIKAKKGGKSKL
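Biochemical qHTS of compounds, final roughly 60 µM downward over six points, against 10 nM purified firefly luciferase using Km concentrations of substrates (10 uM D-luciferin, 10 uM ATP) in Tris acetate pH 7.5 buffer; luminescence output.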
Rab9 promoter act = qHTS Assay for Rab9 Promoter Activators; Potency, µM (top dose mostly 9.22 µM), without a hit: at the highest dose activation, negative = inhibition, usual class: activators; Huh7 Rab9 promoter-luciferase reporter, luminescence, 24 h; AID 485297, 2010; 320,000 tested, 2.8% active; note: % of control where 0% means no effect; nearly all actives have a fitted effect of over 60% in size
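Cell-based reporter: Huh7 stable for Rab9 promoter-driven luciferase, plated in reduced-serum medium with 10% FBS at 1500 cells/well, compound-treated 24 h at 37 °C, luminescence read after 10 min reagent.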
NPC1 promoter act = qHTS Assay for NPC1 Promoter Activators. 320,000 tested, 2.4% active. Huh7 NPC1 promoter luciferase reporter, 24 h. Potency, µM (top dose mostly 9.22 µM), without a hit: top-dose activation, hits mostly activators. AID 485313, 2010; note: % of control where 0% means no effect; nearly all actives have a fitted effect of over 60% in size
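In 1536-well qHTS, Huh7 cells harboring an NPC1 promoter–luciferase construct received compound for 24 h; activation was quantified by luminescence following luciferase reagent addition.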
ELG1 genotox = qHTS screen for small molecules that induce genotoxicity in human embryonic kidney (HEK293T) cells expressing luciferase-tagged ELG1 | Potency, µM (top dose mostly 46 µM), inactives show at the top dose activity change, positive = activation, hits mostly activators | 330,000 tested, 1.3% active | HEK293T ELG1-luciferase reporter, luminescence, 16 h | AID 504466, 2011; note: % of control where 0% means no effect; nearly all actives have a fitted effect of over 60% in size
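Screening used a luciferase reporter fused to human ELG1 in HEK293T cells. Luminescence was read on a CCD plate imager after 16 hr exposure and 30 min ONE-Glo incubation.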
SMN2 splice up = qHTS Assay for Enhancers of SMN2 Splice Variant Expression; 210,000 tested, 2.8% active; HEK293 SMN2-luciferase splicing reporter, luminescence, 30-36 h; Potency, µM (series often up to 46.1 µM), for inactives: top-dose activity change, positive = activation, actives largely listed as activators; note: % of control where 0% means no effect; nearly all actives have a fitted effect of over 55% in size
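HEK293 cells carry an SMN2 […]–luciferase reporter in which exon 7 inclusion puts luciferase in frame. Cells were plated 10-12 h before compound addition, then incubated 30-36 h at 37C. ONE-Glo luminescence was read; sodium butyrate at 4.5 mM final served as control.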
Luc counter = Counterscreen for Luciferase (Kinase-Glo TM) Inhibition. Luciferin 4-monooxygenase (Photuris pensylvanica), Q27757. Kinase-Glo luciferase, ATP luminescence, 8 min. Potency, µM (series often up to 38.3 µM), inactives show at the top dose activity change, negative = inhibition, usual class: inhibitors. 200,000 tested, 0.28% active. AID 1379, 2008; note: % is set by controls: 0 for no effect and ±100 for the full control effect; nearly all actives have a fitted effect of over 60% in size
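Compound is pinned into ATP-containing buffer (10 uM ATP, imidazole pH 7.2, 7 mM MgCl2). Kinase-Glo luciferase reagent is then added. Light output is recorded following an 8-min room-temperature incubation.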
Numbers without * were called inactive; ? = inconclusive; · = no result given. Calls come from the whole dose curve; as a rule, active = well fitted curve in the direction sought with a large enough effect; inconclusive = small, poorly fitted or top-dose-only effect, or another doubt; inactive = no such curve, though single readings can be large; an effect the other way counts as inactive or inconclusive. Potency is the fitted concentration of half-maximal effect.

SMILES	FLuc modulator	Rab9 promoter act	NPC1 promoter act	ELG1 genotox	SMN2 splice up	Luc counter
O=C(N/N=C\c1cccnc1)c1ccc(Cl)cc1Cl	?	1.8%	0.4%	1.5%	·	·
CC(CC(=O)Nc1ccc2c(c1)OCCO2)c1ccccc1 (stereo not given)	?	?	?	?	11.2µM*	-2.8%
O=C(NCCN1C(=O)C2C3C=CC(C3)C2C1=O)Nc1ccc(Br)cc1 (stereo not given)	10.7µM*	2.24µM*	3.16µM*	8.2µM*	11.2µM*	3.4%
O=c1oc(/C=C/c2ccccc2)nc2sc3c(c12)CCC3	0.953µM*	?	21.4%	14.1µM*	11.2µM*	-23.0%
CCNc1ncc2nc(-c3ccc(OC)cc3)c(=O)n(-c3ccc(OC)cc3)c2n1	·	·	·	·	-11.8%	-1.7%
COc1cc(C(=O)Nc2ccc(-c3nc4ccccc4o3)c(O)c2)cc(OC)c1OC	-3.7%	·	·	·	-3.9%	·
Cc1ccn2c(NCc3ccccc3)c(-c3cccs3)nc2c1	15.1µM*	3.16µM*	?	8.7%	?	-7.6%
COc1cc(-c2cc(-c3ccccc3)nc(SCC(=O)Nc3nccs3)c2C#N)cc(OC)c1OC	1.9%	6.2%	-3.0%	3.4%	-20.9%	-1.7%
COc1ccc(-c2cc(C(=O)Nc3ccc(C)c(C)c3)no2)cc1	-1.1%	22.5%	10.2%	4.0%	·	·
Cc1cccc(NC(=O)/C(C#N)=C/c2ccccc2O)n1	0.601µM*	3.98µM*	3.55µM*	16.4µM*	·	·
COc1ccc(/C=N/NC(=O)CCc2ccccc2)cc1O	-14.1%	6.2%	-0.7%	3.0%	-5.7%	-4.7%
Cc1ccc(C(=O)OCC(=O)Nc2ccccc2)cc1NC(=O)c1ccco1	-12.7%	14.4%	-3.0%	?	5.7%	0.8%
Oc1cccc(-c2nc3ccccc3s2)c1	1.69µM*	?	1.3%	1.46µM*	?	-17.9%
Cc1ccc(NC(=O)Nc2ccc3c(c2)OCO3)nc1	6.75µM*	2.51µM*	3.16µM*	?	12.6µM*	-2.9%
Cc1ccc(C(=O)Nc2ccc3c(c2)C(=O)NC3=O)cc1	?	13.8%	-2.0%	18.9%	·	·
Nc1c(C(=O)Nc2ccccc2)sc2nc(-c3ccco3)ccc12	12µM*	?	?	5.7%	2.2%	-2.7%
CCOC(=O)c1cccc(NC(=O)Cn2c(=O)nc(-c3ccccc3F)c3cc(Cl)ccc32)c1	-17.4%	·	·	·	·	·
CC(=O)Nc1cccc(Oc2ccc3c(c2)C(=O)NC3=O)c1	10.7µM*	20.7%	18.5%	?	·	·
CCN(CC)CCOC(=O)c1ccc(NC(=O)Cn2ncc3c2-c2cc(C)ccc2OC3)cc1	3.5%	·	·	·	-0.9%	·
CCCN(C(=O)c1c(C)oc2ncnc(N3CCOCC3)c12)c1ccc(Cl)c(Cl)c1	1.0%	·	·	·	-0.7%	·
C/C(=N/NC(=O)c1ccc(Br)o1)c1ccncc1	?	-1.9%	2.3%	1.0%	6.3%	-3.3%
CC1(C)CC(=O)C=C(c2ccc(-c3ccccc3)cc2)C1	?	?	2.82µM*	?	·	·
CCC(=O)N1CCc2cc(S(=O)(=O)NC(CC(C)C)C(=O)Nc3ccc(CC)cc3)ccc21 (stereo not given)	-1.7%	·	·	·	16.2%	·
O=C(Nc1cccc(F)c1)c1ccc(-c2ccccc2Cl)o1	9.53µM*	-1.7%	-2.3%	?	11.2µM*	-11.2%
O=C(Cc1ccccc1)Nc1cccc([N+](=O)[O-])c1	1.9%	-1.9%	-4.1%	0.4%	-23.1%	3.7%
SMILES	FLuc modulator	Rab9 promoter act	NPC1 promoter act	ELG1 genotox	SMN2 splice up	Luc counter
COC(=O)Cc1ccc(NC(=O)c2ccc(NC(=O)c3ccco3)cc2)cc1	-2.4%	6.8%	-4.3%	2.2%	-45.2%	0.9%
C=CCNC(=S)NC(=O)c1ccc(C)c(Br)c1	16.9µM*	?	20.0%	?	14.1µM*	-3.1%
O=C(Nc1cccc(NC(=O)c2ccccc2Cl)c1)c1ccc(F)cc1	?	-1.6%	2.0%	-1.1%	·	·
O=C(c1cc(COc2c(F)cccc2F)on1)N1C[C@H]2CC[C@H]1C2	12µM*	1.58µM*	3.16µM*	11.6µM*	·	·
CCc1cccc(C)c1NC(=O)Cn1c(=O)cc(C)c2c(C)nn(-c3cccc(F)c3)c21	-2.6%	·	·	·	·	·
Cc1ccc(-n2cc3c(=O)n(C)c(=O)n(C)c3c2)cc1C	?	26.9%	27.7%	0.5%	2.9%	0.2%
Cc1ccc2c(c1)-c1nc3ccccc3cc1C2=NC1CCCCC1	10.7µM*	3.55µM*	?	?	6.31µM*	-1.7%
CC(C)(CNC(=O)c1ccc(-c2ccccc2Cl)o1)N1CCOCC1	?	?	?	13µM*	·	·
CCCC(=O)Nc1ccc2oc(-c3ccc(OC)c(Br)c3)nc2c1	?	6.31µM*	?	?	14.7%	-0.5%
COC(=O)c1cccc(NC(=O)Nc2ccc(Cl)cc2)c1	2.69µM*	3.16µM*	2.24µM*	-1.4%	·	·
O=C(CCCN1C(=O)S/C(=C/C=C/c2ccccc2)C1=O)Nc1ccc(C(=O)O)cc1	-0.1%	-3.8%	0.6%	7.4%	·	·
O=C(N/C=C/c1ccco1)OCc1ccccc1	10.7µM*	3.55µM*	?	?	12.6µM*	-3.5%
CCNC(=S)NNC(=O)c1cc(-c2ccc(OCC)cc2)nc2ccccc12	0.0239µM*	?	?	-7.4%	-14.5%	1µM*
O=C(c1cc(COc2c(F)cccc2F)on1)N1CCC(c2ccncc2)CC1	-2.8%	-30.8%	-31.5%	-6.9%	·	1.0%
COC(=O)CCC(C)C1CCC2C3C(O)C[C@@H]4CC(O)CC[C@@]4(C)C3CC(O)[C@]12C (stereo not given in full)	·	·	·	·	-17.2%	1.6%
